Results reported in PubChem BioAssay (Tox21).
Where “and” joins values, the source holds several entries; their conditions need not be identical. Equal values may be shown once. Inconclusive results are not listed. More than one record can exist for a structure, and the calls need not agree. Calls of active or inactive are those of the source. Calls follow the shape of the dose curve; as a rule, active = well fitted curve in the direction sought with a large enough effect in the repeat runs; inconclusive = weak or mixed curves; inactive = no such curve, though single readings can be large; an effect the other way counts as inactive or inconclusive.

Key:
[1] = A CellTox Green Cytotoxicity Assay to monitor cytotoxicity in HEK293 cells - 40 hour (AID 1224871); also: nearly all actives have a fitted effect of over 45% in size
How it was run: (§1)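 Nonlytic real-time cytotoxicity: HEK293 + CellTox Green reagent plated, 5 h preincubation, pintool compound addition (23 nL in DMSO), 37 C for 40 h, fluorescence measured at successive time points.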

[2] = qHTS RealTime-Glo MT Cell Viability Assay in HEK293 cells - 16 hour (AID 1224872); also: nearly all actives have a fitted effect of over 50% in size; as to activity change, negative = cytotoxicity: top concentration of the series differs between compounds
How it was run: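 Viability tracked continuously by luminescence as live cells reduce a prosubstrate for NanoLuc; HEK293 cells preincubated 5 h, compound-treated at 37 C, and read at 0, 8, 16, 24, 32 and 40 h.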

[3] = qHTS RealTime-Glo MT Cell Viability Assay in HepG2 cells - 8 hour (AID 1224873); also: nearly all actives have a fitted effect of over 55% in size
How it was run: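 HepG2 cells (600/well) mixed with RealTime-Glo MT reagent, settled 5 h at 37 C/5% CO2 before compound addition. Nonlytic NanoLuc luminescence from viable-cell prosubstrate reduction read repeatedly during 40 h treatment at 37 C.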

[4] = qHTS RealTime-Glo MT Cell Viability Assay in HEK293 cells - 40 hour (AID 1224874); details: RealTime-Glo luminescence; max response: stronger effect = lower value; also: nearly all actives have a fitted effect of over 50% in size
How it was run: (§2)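 Cells were seeded together with NanoLuc luciferase and a prosubstrate that viable cells reduce to a luciferase substrate. After a 5 h incubation at 37 C/5% CO2, compounds were added and luminescence was measured repeatedly during 40 h of treatment.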

[5] = A CellTox Green Cytotoxicity Assay to monitor cytotoxicity in HEK293 cells - 24 hour (AID 1224875); also: nearly all actives have a fitted effect of over 45% in size; as to activity change: series mostly up to about 77 µM
How it was run: as §1

[6] = A CellTox Green Cytotoxicity Assay to monitor cytotoxicity in HepG2 cells - 16 hour (AID 1224876); also: nearly all actives have a fitted effect of over 45% in size
How it was run: (§3)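 Read-out is fluorescence of a cyanine dye excluded from live cells that stains DNA of dead HepG2 cells, with signal proportional to cytotoxicity. Plates were read at 0, 8, 16, 24, 32 and 40 h after compound addition.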

[7] = qHTS RealTime-Glo MT Cell Viability Assay in HepG2 cells - 32 hour (AID 1224877); also: nearly all actives have a fitted effect of over 55% in size
How it was run: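 Viability was tracked continuously by NanoLuc luminescence from prosubstrate reduced by living HepG2 cells, at successive time points over 40 h of compound exposure. Cells with reagent were preincubated 5 h at 37 °C before compound addition.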

[8] = A CellTox Green Cytotoxicity Assay to monitor cytotoxicity in HepG2 cells - 24 hour (AID 1224878); also: nearly all actives have a fitted effect of over 45% in size
How it was run: as §3

[9] = A CellTox Green Cytotoxicity Assay to monitor cytotoxicity in HepG2 cells - 40 hour (AID 1224879); also: nearly all actives have a fitted effect of over 40% in size
How it was run: as §3

[10] = qHTS RealTime-Glo MT Cell Viability Assay in HEK293 cells - 0 hour (AID 1224880); also: nearly all actives have a fitted effect of over 45% in size; as to activity change, negative = cytotoxicity: top concentration of the series differs between compounds
How it was run: as §2
% is scaled to controls: 0 for no effect and ±100 for the full control effect; potency is read from the fitted curve at half-maximal effect.

c1ccc2c(c1)CCCC2C1=NCCN1 (stereo not drawn)
inactive: Potency [1] | Potency [2] | Potency [3] | max response [4] 3.27% | Potency [5] | Potency [6] | Potency [7] | Potency [8] | Potency [9] | Potency [10]

Cc1cc(C(C)(C)C)c(O)c(C(C)(C)C)c1
active: Potency [1] 49.1 µM | Potency [5] 49.1 µM
inactive: Potency [2] | Potency [3] | max response [4] -21.9% and 0.957% and 2.01% | Potency [6] | Potency [7] | Potency [8] | Potency [9] | Potency [10]

CCN(CC)CCOc1ccc(/C(=C(\Cl)c2ccccc2)c2ccccc2)cc1
active: Potency [1] 19.9 µM and 23.9 µM | Potency [2] 14.1 µM and 21.3 µM | Potency [3] 31.6 µM | Potency [4] 12.6 µM and 19 µM | Potency [5] 31.6 µM and 23.9 µM | Potency [6] 31.6 µM and 21.3 µM | Potency [7] 19.9 µM and 23.9 µM | Potency [8] 19.9 µM and 21.3 µM | Potency [9] 17.7 µM and 16.9 µM
inactive: Potency [10]

CCN(CC)C(=O)Nc1ccc(OCC(O)CNC(C)(C)C)c(C(C)=O)c1 (stereo not drawn)
inactive: Potency [1] | Potency [2] | Potency [3] | max response [4] 1.66% | Potency [5] | Potency [6] | Potency [7] | Potency [8] | Potency [9] | Potency [10]

CCC(C)(Oc1ccc(C2(c3ccc(OC(C)(CC)C(=O)O)cc3)CCCCC2)cc1)C(=O)O (stereo not drawn)
inactive: Potency [1] | Potency [2] | Potency [3] | max response [4] 8.3% | Potency [5] | Potency [6] | Potency [7] | Potency [8] | Potency [9] | Potency [10]

O=C(OCc1ccccc1)c1ccc(O)cc1
49 µM (active) and inactive: Potency [9]
inactive: Potency [1] | Potency [2] | Potency [3] | max response [4] -24.2% | Potency [5] | Potency [6] | Potency [7] | Potency [8] | Potency [10]

CCC(CO)(CO)COCC(CC)(CO)CO
inactive: Potency [1] | Potency [2] | Potency [3] | max response [4] -1.05% | Potency [5] | Potency [6] | Potency [7] | Potency [8] | Potency [9] | Potency [10]

O=S(=O)(O)c1ccc2nc(-c3ccccc3)[nH]c2c1
inactive: Potency [1] | Potency [2] | Potency [3] | max response [4] 4.15% and 2.95% | Potency [5] | Potency [6] | Potency [7] | Potency [8] | Potency [9] | Potency [10]

CC(=O)CC(=O)Nc1ccc2[nH]c(=O)[nH]c2c1
inactive: Potency [1] | Potency [2] | Potency [3] | max response [4] -1.76% | Potency [5] | Potency [6] | Potency [7] | Potency [8] | Potency [9] | Potency [10]

NC(Cc1ccc(Cl)cc1)C(=O)O (stereo not drawn)
inactive: cytotoxicity increase [1] -8.99% [at 0.29 µM] | activity change, negative = cytotoxicity [2] 9.16% [at 0.29 µM] | viability change, negative = cytotoxic [3] -7.98% [at 0.29 µM] | max response [4] 10.5% | activity change [5] -5.17% [at 0.29 µM, stronger effect = higher value] | cytotoxicity increase [6] -4.84% [at 0.29 µM] | activity change, negative = cytotoxic [7] 0.542% [at 0.29 µM] | cytotoxicity [8] -5.86% [at 0.29 µM] | cytotoxicity increase [9] -9.84% [at 0.29 µM] | activity change, negative = cytotoxicity [10] 12.3% [at 0.29 µM]

CN1C(=O)c2ccc([N+](=O)[O-])cc2C1=O
inactive: Potency [1] | Potency [2] | Potency [3] | max response [4] 0.763% | Potency [5] | Potency [6] | Potency [7] | Potency [8] | Potency [9] | Potency [10]

CC(C)C(=O)c1c(C(C)C)nn2ccccc12
inactive: Potency [1] | Potency [2] | Potency [3] | max response [4] -0.81% | Potency [5] | Potency [6] | Potency [7] | Potency [8] | Potency [9] | Potency [10]

COc1ccc(CCN2CCC(Nc3nc4ccccc4n3Cc3ccc(F)cc3)CC2)cc1
active: Potency [1] 11.2 µM and 23.9 µM | Potency [2] 8.9 µM and 9.52 µM | Potency [3] 35.4 µM and 23.9 µM | Potency [4] 5.62 µM and 10.7 µM | Potency [5] 17.8 µM and 23.9 µM | Potency [6] 31.6 µM and 21.3 µM | Potency [7] 15.8 µM and 10.7 µM | Potency [8] 19.9 µM and 9.52 µM | Potency [9] 15.8 µM and 8.49 µM
inactive: Potency [10]

COc1ccc(COC(C)=O)cc1
inactive: Potency [1] | Potency [2] | Potency [3] | max response [4] 5.85% | Potency [5] | Potency [6] | Potency [7] | Potency [8] | Potency [9] | Potency [10]

CCCCCCCCCCCCc1ccccc1O
inactive and 21.9 µM (active): Potency [6]
inactive: Potency [10]
inactive and 34.7 µM (active): Potency [3]
inactive and 43.6 µM (active): Potency [7]
active: Potency [1] 43.1 µM and 34.7 µM | Potency [2] 43.1 µM and 43.6 µM | Potency [4] 48.3 µM and 49 µM | Potency [5] 43.1 µM and 38.9 µM | Potency [8] 17.4 µM | Potency [9] 48.3 µM and 21.9 µM

CC(=O)CC(C)=O
inactive: Potency [1] | Potency [2] | Potency [3] | max response [4] -5.33% | Potency [5] | Potency [6] | Potency [7] | Potency [8] | Potency [9] | Potency [10]

Cc1cc(OCCOCC[N+](C)(C)Cc2ccccc2)ccc1C(C)(C)CC(C)(C)C
active: Potency [1] 21.7 µM and 23.9 µM | Potency [2] 19.4 µM and 19 µM | Potency [3] 21.7 µM and 23.9 µM | Potency [4] 9.71 µM and 6.01 µM | Potency [5] 21.7 µM and 23.9 µM | Potency [6] 19.4 µM and 15.1 µM | Potency [7] 13.7 µM and 9.52 µM | Potency [8] 17.3 µM and 10.7 µM

CC(C)(C)c1ccc(O)c(C(C)(C)C)c1
active: Potency [1] 24.4 µM and 34.7 µM | Potency [2] 34.5 µM | Potency [3] 38.9 µM | Potency [4] 38.7 µM | Potency [5] 21.8 µM and 34.7 µM | Potency [6] 48.8 µM and 43.6 µM | Potency [8] 48.8 µM and 43.6 µM | Potency [9] 48.8 µM and 43.6 µM
inactive: max response [4] -25% | Potency [10]

CC(=O)OCCOCCOCCOC(C)=O
inactive: Potency [1] | Potency [2] | Potency [3] | max response [4] 7.9% and 19.2% | Potency [5] | Potency [6] | Potency [7] | Potency [8] | Potency [9] | Potency [10]

CCOc1ccccc1C(N)=O
inactive: Potency [1] | Potency [2] | Potency [3] | max response [4] -15.3% and 4.4% | Potency [5] | Potency [6] | Potency [7] | Potency [8] | Potency [9] | Potency [10]

CC(=O)O[C@]1(C(C)=O)CC[C@H]2[C@@H]3C[C@H](C)C4=CC(=O)CC[C@]4(C)[C@H]3CC[C@@]21C
inactive: Potency [3] | Potency [5] | Potency [6] | Potency [7] | Potency [8] | Potency [9]
active: Potency [2] 17.4 µM | Potency [4] 19.5 µM and 9.52 µM | Potency [10] 691 nM and 756 nM
48.9 µM (active) and inactive: Potency [1]

Cc1scc2c1N(C(=O)CN1CCN(C)CC1)c1ccccc1NC2=O
inactive: Potency [1] | Potency [2] | Potency [3] | max response [4] 1.2% | Potency [5] | Potency [6] | Potency [7] | Potency [8] | Potency [9] | Potency [10]

C1COC(NC(C2CC2)C2CC2)=N1
inactive: Potency [1] | Potency [2] | Potency [3] | max response [4] 5.02% | Potency [5] | Potency [6] | Potency [7] | Potency [8] | Potency [9] | Potency [10]

CC(C)(C)NCC(O)c1cc(O)cc(O)c1 (stereo not drawn)
inactive: Potency [1] | Potency [2] | Potency [3] | max response [4] 4.94% | Potency [5] | Potency [6] | Potency [7] | Potency [8] | Potency [9] | Potency [10]

NC(N)=NC(=O)Cc1c(Cl)cccc1Cl
inactive: Potency [1] | Potency [2] | Potency [3] | max response [4] -13.5% | Potency [5] | Potency [6] | Potency [7] | Potency [8] | Potency [9] | Potency [10]

Nc1cc(S(=O)(=O)O)cc2cc(S(=O)(=O)O)cc(O)c12
inactive: Potency [1] | Potency [2] | Potency [3] | max response [4] -12.9% | Potency [5] | Potency [6] | Potency [7] | Potency [8] | Potency [9] | Potency [10]

OCCOCCN1CCN(C(c2ccccc2)c2ccc(Cl)cc2)CC1 (stereo not drawn)
active: Potency [4] 7.66 µM | Potency [9] 38.4 µM
54.2 µM (active) and inactive: Potency [1]
inactive: Potency [3] | max response [4] -17.5% | Potency [10]
48.3 µM (active) and inactive: Potency [7]
9.64 µM (active) and inactive: Potency [2]
38.4 µM (active) and inactive: Potency [6] | Potency [8]

NNCCc1ccccc1
inactive: Potency [1] | Potency [2] | Potency [3] | max response [4] -29.6% and 3.04% | Potency [5] | Potency [6] | Potency [7] | Potency [8] | Potency [9] | Potency [10]

CCCCC/C=C/CC1CC(=O)OC1=O (stereo not drawn)
inactive: Potency [1] | Potency [2] | Potency [3] | max response [4] 1.06% | Potency [5] | Potency [6] | Potency [7] | Potency [8] | Potency [9] | Potency [10]

CCCCOCCOC(=O)c1ccccc1C(=O)OCCOCCCC
inactive: Potency [1] | Potency [2] | Potency [3] | max response [4] -18.4% | Potency [5] | Potency [6] | Potency [7] | Potency [8] | Potency [9] | Potency [10]
